Laboratory results published in PubChem BioAssay (Tox21).
Inconclusive results are not listed. Activity calls are given as the source filed them. Unless noted, the call rests on the fitted dose curve; in most records, active means well fitted curve in the direction sought with a large enough effect in the repeat runs; inconclusive means weak or mixed curves; inactive means no such curve, though single readings can be large; an effect the other way counts as inactive or inconclusive.

What was measured:
[1] = qHTS assay to identify small molecule agonists of the vitamin D receptor (VDR) signaling pathway - cell viability counter screen (AID 743224); further: series mostly up to about 63 µM; nearly all actives have a fitted effect of over 50% in size
Summary of the method: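 Viability is measured in the same wells as the VDR-bla reporter assay: after 16 h compound treatment and 2 h substrate loading, CellTiter-Glo is added and luminescence read 30 min later.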

[2] = qHTS assay to identify small molecule agonists of the NFkB signaling pathway (AID 1159509; active means well fitted curve in the direction sought with a large enough effect in the signal ratio in the repeat runs, not every such curve was filed as active; the % refers to the signal ratio; further: series mostly up to about 61 µM)
Summary of the method: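 NFkB-bla ME-180 cells carry a beta-lactamase reporter under an NF-kB response element. They were plated overnight, then exposed to compounds for 5 h at 37 C. Read-out is LiveBLAzer FRET after 1.5 hr at room temperature (405 nm excitation; 460/530 nm emission).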

[3] = qHTS assay to identify small molecule agonists of the NFkB signaling pathway - cell viability counter screen (AID 1159515; calls by dose curve; further: series mostly up to about 61 µM; nearly all actives have a fitted effect of over 55% in size)
Summary of the method: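 Multiplexed viability readout: after the 5 hr compound exposure and 1.5 hr FRET substrate step, CellTiter-Glo reagent went into the same NFkB-bla ME-180 wells; ATP luminescence was measured after 30 min at room temperature.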

[4] = qHTS assay to identify small molecule agonists of the endoplasmic reticulum stress response signaling pathway (AID 1159516; active means well fitted activation curve with a large enough effect in the signal ratio in the repeat runs, not every such curve was filed as active; the % refers to the signal ratio)
Summary of the method: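 Tox21 10K library screened in quantitative HTS format on ESRE-bla HeLa cells, a beta-lactamase reporter under ER stress response element control; 5 hr treatment, FRET read.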

[5] = qHTS assay to identify small molecule agonists of the endoplasmic reticulum stress response signaling pathway - cell viability counter screen (AID 1159517; calls by dose curve; further: series mostly up to about 61 µM; nearly all actives have a fitted effect of over 50% in size)
Summary of the method: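 CellTiter-Glo was added to wells already read for beta-lactamase FRET, and luminescence was recorded 30 min later. Cells: ESRE-bla HeLa, 1,500 per well, compound exposure 5 hr at 37 C.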

[6] = qHTS assay to identify small molecule antagonists of the retinoid-related orphan receptor gamma (ROR-gamma) signaling pathway - cell viability counter screen (AID 1159520); further: nearly all actives have a fitted effect of over 50% in size
Summary of the method: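 Tet-on ROR gamma CHO cells (1,000/well) were plated 4 hr, given compounds in DMSO for 2 hr at 37 C, then induced with 1 uM final doxycycline for 16 hr. Viability was read as ATP by CellTiter-Glo luminescence after 30 min.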

[7] = target: Nuclear receptor ROR-gamma (Homo sapiens) (UniProt P51449); assay: qHTS assay to identify small molecule antagonists of the retinoid-related orphan receptor gamma (ROR-gamma) signaling pathway (AID 1159521;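 further: CHO cells with doxycycline inducible ROR-gamma driving an RORE luciferase reporter; top concentration of the series differs between compounds; nearly all actives have a fitted effect of over 50% in size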)
Summary of the method: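 Cells were plated, rested 4 h at 37 C, exposed to compounds for 2 h, then given 1 uM final doxycycline hyclate to induce RORγ expression. After 16 h, ONE-Glo luminescence from the ROR response element reporter was measured.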

[8] = qHTS assay to identify small molecule agonists of the AP-1 signaling pathway - cell viability counter screen (AID 1159525; calls by dose curve; further: nearly all actives have a fitted effect of over 55% in size)
Summary of the method: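 ME-180 AP-1-bla, 2500 cells/well, Opti-MEM + 0.5% dialyzed FBS; overnight 37 °C; cpd 15-pt titration, 5 h 37 °C; CellTiter-Glo 30 min RT; luminescence read; normalised to TOAB and DMSO controls.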

[9] = qHTS assay to identify small molecule agonists of the AP-1 signaling pathway (AID 1159526; calls by dose curve)
[10] = target: Retinoic acid receptor RXR-alpha (Homo sapiens) (UniProt P19793); assay: qHTS assay to identify small molecule agonists of the RXR signaling pathway (AID 1159527; calls by dose curve; further: nearly all actives have a fitted effect of over 35% in size)
Summary of the method: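 Cells plated at 2,000/well, rested 5 hr at 37 C, pin-dosed with DMSO compound solutions, incubated 16 hr, then loaded with B/G FRET substrate for 2 hr at RT before dual-emission fluorescence reading.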

[11] = qHTS assay to identify small molecule agonists of the RXR signaling pathway - cell viability counter screen (AID 1159529)
Summary of the method: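 Steps: seed RXR-alpha-UAS-bla HEK 293T cells in assay medium containing 2% charcoal-stripped FBS; incubate 5 hr; add compounds in DMSO; incubate 16 hr at 37 C; after the bla read, add CellTiter-Glo and read luminescence at 30 min.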

[12] = qHTS assay to identify small molecule antagonists of the retinoid acid receptor (RAR) signaling pathway - cell viability counter screen (AID 1159551); further: nearly all actives have a fitted effect of over 35% in size
Summary of the method: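 Cytotoxicity counter screen in C3RL4 cells: 6 h compound exposure with 1 uM retinol (final), viability from cellular ATP by luminescence.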

[13] = qHTS assay to identify small molecule antagonists of the retinoic acid receptor (RAR) signaling pathway (AID 1159552; further: nearly all actives have a fitted effect of over 50% in size)
Summary of the method: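 Retinol at 1 uM final stimulated RARE-luciferase expression in C3RL4 cells exposed to test compounds for 6 hr at 37 C. Reduced luminescence, read 30 min after detection reagent, indicated pathway antagonism.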

[14] = qHTS assay to identify small molecule agonists of the retinoic acid receptor (RAR) signaling pathway (AID 1159553)
Summary of the method: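 Agonist activity was scored in C3RL4 cells bearing a retinoic acid response element luciferase construct. Cells were treated with compounds for 6 hr at 37 C, and luciferase signal was measured as luminescence.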

[15] = qHTS assay to identify small molecule antagonists of the estrogen related receptor (ERR) signaling pathway from Tox21 library - cell viability counter screen (AID 1224834); further: nearly all actives have a fitted effect of over 30% in size
Summary of the method: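 Cytotoxicity of test substances is gauged in the same ERR cells used for the antagonist screen, after 17.5 h of compound treatment at 37 C, by CellTiter-Fluor fluorescence measured after 30 min.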

[16] = target: Luciferin 4-monooxygenase (Photinus pyralis) (UniProt P08659); assay: qHTS assay to identify small molecule inhibitors of firefly luciferase (AID 1224835); further: series mostly up to about 120 µM; nearly all actives have a fitted effect of over 25% in size
Summary of the method: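 Quantitative HTS format; KM concentrations of both substrates. Purified P. pyralis FLuc activity quantified from luminescence images.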

[17] = qHTS assay to identify small molecule agonists of the constitutive androstane receptor (CAR) signaling pathway - cell viability counter screen (AID 1224836); further: series mostly up to about 92 µM; nearly all actives have a fitted effect of over 45% in size
Summary of the method: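 Cells were seeded and incubated 4 hrs. Compounds were added across 15 concentrations together with PK11195 at 0.75 uM final. Plates were incubated 23 hrs at 37 C. CellTiter-Fluor was added and fluorescence measured.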

[18] = qHTS assay to identify small molecule antagonists of the constitutive androstane receptor (CAR) signaling pathway - cell viability counter screen (AID 1224837); further: series mostly up to about 92 µM; nearly all actives have a fitted effect of over 45% in size
Summary of the method: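 Multiplexed cytotoxicity read-out for the CAR antagonist screen: double-stable HepG2-CYP2B6-hCAR cells co-treated with 50 nM CITCO (final) and compound over 15 concentrations, incubated 23 hr, then assessed by CellTiter-Fluor fluorescence.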

[19] = target: Nuclear receptor subfamily 1 group I member 3 (Homo sapiens) (UniProt Q14994); assay: qHTS assay to identify small molecule antagonists of the constitutive androstane receptor (CAR) signaling pathway (AID 1224838); further: nearly all actives have a fitted effect of over 40% in size
Summary of the method: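 Compounds were titrated across 15 concentrations onto HepG2 cells double-stably expressing hCAR and a CYP2B6-2.2kb reporter, together with 50 nM CITCO (final). After 24 h at 37 C, luciferase activity was measured by luminescence.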

[20] = qHTS assay to identify small molecule antagonists of the vitamin D receptor (VDR) signaling pathway - cell viability counter screen (AID 743225); further: nearly all actives have a fitted effect of over 50% in size
Summary of the method: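 HEK293T VDR-bla; cpd + 1a,25-(OH)2D3 3 nM final, 16 h 37C/5% CO2; B/G FRET substrate 2 h RT; then CellTiter-Glo 30 min RT, luminescence.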

Measured: Potency

Sequence of Retinoic acid receptor RXR-alpha (Homo sapiens) (P19793 whole entry, looked up): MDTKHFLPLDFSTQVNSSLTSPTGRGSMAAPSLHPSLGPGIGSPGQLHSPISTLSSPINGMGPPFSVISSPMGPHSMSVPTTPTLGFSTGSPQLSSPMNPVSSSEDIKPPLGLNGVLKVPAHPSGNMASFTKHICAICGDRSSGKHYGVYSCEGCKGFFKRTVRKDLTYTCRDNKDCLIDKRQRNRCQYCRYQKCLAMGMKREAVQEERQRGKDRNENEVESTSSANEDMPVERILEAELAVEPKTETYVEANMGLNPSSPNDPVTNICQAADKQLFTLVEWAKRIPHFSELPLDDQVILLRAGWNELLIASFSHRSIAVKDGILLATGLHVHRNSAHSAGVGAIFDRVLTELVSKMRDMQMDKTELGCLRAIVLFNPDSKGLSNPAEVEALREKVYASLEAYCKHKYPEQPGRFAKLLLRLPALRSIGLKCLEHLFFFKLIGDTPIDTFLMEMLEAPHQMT
Sequence of Luciferin 4-monooxygenase (Photinus pyralis) (P08659 whole entry, looked up): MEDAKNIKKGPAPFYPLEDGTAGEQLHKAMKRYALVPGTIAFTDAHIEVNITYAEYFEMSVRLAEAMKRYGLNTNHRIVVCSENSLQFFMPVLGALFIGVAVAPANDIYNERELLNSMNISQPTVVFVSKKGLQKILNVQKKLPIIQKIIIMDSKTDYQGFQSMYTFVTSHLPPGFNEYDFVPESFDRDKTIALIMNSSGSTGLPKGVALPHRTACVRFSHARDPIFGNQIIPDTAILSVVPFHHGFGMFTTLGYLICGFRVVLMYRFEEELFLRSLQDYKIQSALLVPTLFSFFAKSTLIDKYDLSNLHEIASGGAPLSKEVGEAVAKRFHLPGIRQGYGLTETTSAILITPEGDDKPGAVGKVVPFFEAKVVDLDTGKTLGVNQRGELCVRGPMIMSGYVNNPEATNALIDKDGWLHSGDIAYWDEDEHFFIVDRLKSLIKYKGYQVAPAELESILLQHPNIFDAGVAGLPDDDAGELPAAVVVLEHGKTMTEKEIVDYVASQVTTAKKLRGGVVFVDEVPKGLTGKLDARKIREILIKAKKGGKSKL
Sequence of Nuclear receptor subfamily 1 group I member 3 (Homo sapiens) (Q14994 whole entry, looked up): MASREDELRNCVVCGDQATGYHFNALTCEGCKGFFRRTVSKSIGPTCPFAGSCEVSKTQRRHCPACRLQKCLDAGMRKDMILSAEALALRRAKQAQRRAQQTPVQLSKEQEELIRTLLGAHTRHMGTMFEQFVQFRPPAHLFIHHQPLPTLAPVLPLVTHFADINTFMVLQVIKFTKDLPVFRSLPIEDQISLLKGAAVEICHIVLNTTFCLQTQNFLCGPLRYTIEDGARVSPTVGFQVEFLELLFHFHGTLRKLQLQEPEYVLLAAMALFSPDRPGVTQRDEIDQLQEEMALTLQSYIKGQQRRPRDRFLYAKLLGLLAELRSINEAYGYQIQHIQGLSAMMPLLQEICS

C/C(=C1\CCOC(=O)S1)N(C=O)Cc1cnc(C)nc1N
not listed: [20]
inactive: all other assays above

CCCCCc1cccc(=O)o1
not listed: [20]
inactive: all other assays above

CC(C)C1OCCN1CCOC(=O)NCCCCCCNC(=O)OCCN1CCOC1C(C)C (configuration not stated)
not listed: [20]
inactive: all other assays above

C[C@H]1[C@@H](c2ccccc2)NC(=O)N1C
inactive: all assays above

C=CCOC(=O)CCCCCC
inactive: all assays above

CCOc1cccc(N)c1
inactive: all assays above

O=C(CCCl)NCCc1ccccc1
inactive: all assays above
